Test results reported in PubChem BioAssay.
Several values for one entry are separate records, joined by “and”; a condition that tells them apart may be missing. Identical values can stand only once. Activity calls are given as the source filed them.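 Rule for the calls, unless noted: active = inhibition at or above 50% relative to wild type and mutant plate controls; inactive = inhibition below 50%.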

How the values were obtained:
[1] = inhibitors of TNFa-induced NFkB p65 translocation, primary screen, imaging, HUVEC, MLSMR starter and 10KST1 sets (AID 438;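 active = inhibition above 20% together with a positive visual image hit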;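 note: compound added about 3h40 before a 20 min TNFalpha stimulation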;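 for inhibition: signal is the nuclear over cytoplasmic p65 intensity ratio per well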); conditions: HUVEC TNFa-induced p65 nuclear translocation; cell count: measured here: nuclei count (cytotoxicity indicator), at 2.08 µM; inhibition: at 2 µM, stronger effect = higher value, 0% TNFa-plus-vehicle, 100% no-TNFa wells
[2] = inhibitors of mutant huntingtin aggregation, primary screen, imaging, exon1htt(103Q)mCFP cells, high-content imaging (AID 483;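 active = visual image review flags a hit and inhibition of aggregation exceeds 20%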;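 note: compound exposure lasted 3 days before fixation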;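 for nuclei count: percent of the per-plate median nuclei count of sample wells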); conditions: exon1htt(103Q)mCFP cell line, aggregate imaging, at 2 µM; inhibition of aggregation: stronger effect = higher value; nuclei count: measured here: cell count, toxicity
[3] = inhibitors of E-selectin induction by TNFa, primary screen, imaging, HUVEC, immunofluorescence, MLSMR starter and 10KST1 sets (AID 487;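 active = visually confirmed hit in the image check and inhibition above 20%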;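 for inhibition: signal is fraction of cell area covered by stained E-selectin grains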;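 for nuclei count: 100% = median nuclei count of all wells on the same plate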); conditions: HUVEC TNFalpha-induced E-selectin immunofluorescence imaging, at 2 µM; inhibition: stronger effect = higher value; nuclei count: measured here: cell number, toxicity
[4] = DUSP6 inhibitors restoring Erk phosphorylation by chemical complementation, primary imaging in DUSP6-transfected HeLa (AID 609;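 active = compounds giving at least 50% inhibition in the cell-based MKP-3 phosphatase rescue imaging test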;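 for inhibition: phospho-Erk level distribution per well compared with pooled transfected vehicle control wells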); conditions: HeLa MKP-3 transfected, phospho-Erk imaging KS statistic, at 10 µM, cells stimulated with TPA for 15 min
[5] = biological target: Dual specificity protein phosphatase 6 (Homo sapiens) (UniProt Q16828); assay: as above; conditions: HeLa MKP-3 transfected, phospho-Erk imaging KS statistic; at 10 µM; stronger effect = higher value; cells stimulated with TPA for 15 min
Chain of Dual specificity protein phosphatase 6 (Homo sapiens) (Q16828 whole entry, looked up): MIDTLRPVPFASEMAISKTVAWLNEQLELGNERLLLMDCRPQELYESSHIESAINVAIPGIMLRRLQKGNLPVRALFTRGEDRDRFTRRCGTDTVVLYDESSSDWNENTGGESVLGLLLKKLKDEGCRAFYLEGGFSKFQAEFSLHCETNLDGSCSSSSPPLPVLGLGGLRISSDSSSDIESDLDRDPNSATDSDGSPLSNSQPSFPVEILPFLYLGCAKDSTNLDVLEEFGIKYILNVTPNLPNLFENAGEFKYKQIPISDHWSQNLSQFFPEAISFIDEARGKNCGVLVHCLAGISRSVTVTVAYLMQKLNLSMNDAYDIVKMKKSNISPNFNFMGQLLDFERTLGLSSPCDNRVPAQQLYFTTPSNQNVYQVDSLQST

[6] = biological target: Voltage-gated potassium channel subunit beta-2 (Rattus norvegicus) (UniProt P62483); assay: KvBeta enzyme negative modulators, primary screen, biochemical, NADPH fluorescence (AID 622;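 active = fluorescence slope higher than the sample average by over 3 SD, cut at about -0.22 in these data, passing the limit was not always enough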;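 note: slope of raw intensity against log time taken from 70 to 1610 s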); conditions: recombinant KvBeta, 4-cyanobenzaldehyde reduction, at 10 µM, stronger effect = higher value
Chain of Voltage-gated potassium channel subunit beta-2 (Rattus norvegicus) (P62483 whole entry, looked up): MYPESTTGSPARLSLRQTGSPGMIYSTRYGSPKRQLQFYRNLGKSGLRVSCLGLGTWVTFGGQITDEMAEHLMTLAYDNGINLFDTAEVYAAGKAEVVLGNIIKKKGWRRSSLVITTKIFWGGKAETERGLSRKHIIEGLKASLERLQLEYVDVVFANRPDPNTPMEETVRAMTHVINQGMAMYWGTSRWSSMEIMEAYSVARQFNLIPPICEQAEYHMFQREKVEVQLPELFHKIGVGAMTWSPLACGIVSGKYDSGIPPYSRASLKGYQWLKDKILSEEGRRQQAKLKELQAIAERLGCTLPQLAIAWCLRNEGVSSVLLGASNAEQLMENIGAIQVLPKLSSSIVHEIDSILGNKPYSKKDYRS

[7] = biological target: Voltage-gated potassium channel subunit beta-2 (Rattus norvegicus) (UniProt P62483); assay: KvBeta positive modulators, primary screen, biochemical, NADPH fluorescence (AID 623;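 active = NADPH fluorescence slope more negative than the mean of all samples by about 3 SD, 99.7% confidence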;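 note: fluorescence intensity change per second fitted from 20 to 320 s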); conditions: Recombinant KvBeta, NADPH fluorescence decrease slope, 10 min; at 10 µM; stronger effect = lower value
[8] = biological target: Alpha-2C adrenergic receptor (Homo sapiens) (UniProt P18825); assay: modulators of alpha2C/GIRK thallium flux, primary screen, cell-based, HEK293 alpha2C/GIRK1/2 (AID 624;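 active = fluorescence slope after compound addition differing from the mean of all screened samples at 99.7% confidence, in either direction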;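 note: slope of fluorescence ratio to pre-addition baseline per second over 15 to 24 s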); conditions: thallium flux BTC fluorescence, at 10 µM, actives lie on both sides
Chain of Alpha-2C adrenergic receptor (Homo sapiens) (P18825 whole entry, looked up): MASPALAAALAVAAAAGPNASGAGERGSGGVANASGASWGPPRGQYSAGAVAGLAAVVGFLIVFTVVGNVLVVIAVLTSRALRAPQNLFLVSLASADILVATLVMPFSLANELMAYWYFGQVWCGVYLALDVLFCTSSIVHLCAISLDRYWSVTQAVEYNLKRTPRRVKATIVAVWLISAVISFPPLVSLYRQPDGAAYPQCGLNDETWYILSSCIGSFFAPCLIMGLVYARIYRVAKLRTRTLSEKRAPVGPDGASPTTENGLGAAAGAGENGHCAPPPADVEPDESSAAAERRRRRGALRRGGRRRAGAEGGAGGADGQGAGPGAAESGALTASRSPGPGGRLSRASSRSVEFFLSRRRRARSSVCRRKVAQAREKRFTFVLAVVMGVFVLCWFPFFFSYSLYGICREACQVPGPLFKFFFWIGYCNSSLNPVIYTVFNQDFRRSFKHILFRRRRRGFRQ

[9] = inhibitors of larval lipid processing in zebrafish, primary screen, whole organism, PED6 fluorescence, gall bladder and intestine (AID 686;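 active = a full or partial loss of lipid-probe fluorescence in the fish gall bladder, intestine or both, judged by eye; inactive = no fluorescence loss, or compound toxic to the fish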;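 note: larvae 5 to 7 days old with five fish per well; signal comes from phospholipase A2 cleavage of quenched PED6 carried via bile; overnight exposure to compound and PED6 before scoring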); conditions: Zebrafish larvae PED6 lipid processing, fluorescence scoring; screened at 20 µM (by protocol)
[10] = inhibitors of Chlamydomonas gravitaxis, primary screen, whole organism, Chlamydomonas reinhardtii, WT vs cilia-less mutant, absorbance, 96-well (AID 463189); conditions: OD600 absorbance, 2 days, at 10 µM, stronger effect = higher value;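 note: 0% = wild type cc124 cells in DMSO and 100% = ciliumless bld1 mutant cells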
[11] = inhibitors of Sendai virus-induced IRF3 signaling, primary screen, TLR/RLR signaling modifier project, cell-based, Sendai virus stimulus, luciferase, 10K MLSCN set (AID 602276;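 active = inhibition at or above 50% at 10 µM; inactive = inhibition below 50%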;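 note: firefly luciferase from ISG56 promoter only with Renilla not read in this screen; 0% = Sendai virus plus DMSO and 100% = medium plus DMSO without virus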); conditions: HEK293 RL24 IRF3 luciferase reporter, at 10 µM, stronger effect = higher value
[12] = inhibitors of poly I:C-induced TLR3 signaling, primary screen, cell-based, poly I:C stimulus, luciferase, 10K MLSCN set (AID 602277;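 active = inhibition of the reporter signal at or above 50%; inactive = inhibition below 50%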); conditions: HEK293-TLR3 RL24 IRF3 luciferase reporter, at 10 µM, stronger effect = higher value
[13] = measured here: cell density z-score
[14] = measured here: nuclear c-Myc green intensity z-score
[15] = measured here: nuclear pErk red intensity z-score, stronger effect = higher value

SMILES	cell count [1]	inhibition [1]	inhibition of aggregation [2]	nuclei count [2]	inhibition [3]	nuclei count [3]	z-score [4, 13]	z-score [4, 14]	z-score [4, 15]	inhibition [5]	fluorescence slope [6]	NADPH fluorescence slope [7]	slope [8]	outcome [9]	inhibition [10]	inhibition [11]	inhibition [12]
C[C@]12CC[C@@H]3c4ccc(OS(=O)(=O)O)cc4CC[C@H]3[C@@H]1CCC2=O	725	-2.6% (inactive)	1.7% (inactive)	98.9%	-120% (inactive)	121%	1.77	-0.742	-1.13	1.48% (inactive)	-0.507 (inactive)	-4.6e-05 (inactive)	0.00404 (inactive)	inactive	2.37% (inactive)	11.2% (inactive)	25.7% (inactive)
COc1ccc2cnn(-c3ccccc3C)c(=O)c2c1OC	613	-6.2% (inactive)	1.9% (inactive)	116%	-124% (inactive)	157%	0.481	0.125	1.16	-6.48% (inactive)	-0.372 (inactive)	-3.7e-05 (inactive)	0.00535 (inactive)	inactive	9.21% (inactive)	9.25% (inactive)	5.14% (inactive)
CCC(CC)C1C(C#N)=C(N)Oc2n[nH]c(C)c21 (stereo not given)	565	-2.9% (inactive)	-28.3% (inactive)	102%	-21.1% (inactive)	112%	-1.42	-0.486	0.51	5.57% (inactive)	-0.492 (inactive)	-0.000106 (inactive)	0.00492 (inactive)	inactive	-5.48% (inactive)	41.8% (inactive)	50% (inactive)
CCN(CC)CCNC(=O)c1cc(Cl)c(N)cc1OC	552	-4.5% (inactive)	5.6% (inactive)	106%	-17.3% (inactive)	120%	0.156	-0.776	0.343	-0.493% (inactive)	-0.444 (inactive)	4.3e-05 (inactive)	0.00461 (inactive)	inactive	8.75% (inactive) and -3.64% (inactive)	-8.87% (inactive)	30.5% (inactive)
CCN(CC)CC#CCOC(=O)C(O)(c1ccccc1)C1CCCCC1 (stereo not given)	506	-6.6% (inactive)	-15.9% (inactive)	97.3%	4.9% (inactive)	112%	-0.442	-0.591	0.229	5.42% (inactive)	-0.492 (inactive)	-7.5e-05 (inactive)	0.00459 (inactive)	inactive	6.66% (inactive) and 16.9% (inactive)	9.64% (inactive)	30.4% (inactive)
CO[C@@]1(NC(=O)CSCC#N)C(=O)N2C(C(=O)O)=C(CSc3nnnn3C)CS[C@@H]21	632	-3.9% (inactive)	3.8% (inactive)	103%	-96.3% (inactive)	143%	0.71	-0.314	-0.547	19.2% (inactive)	-0.497 (inactive)	-7e-05 (inactive)	0.00536 (inactive)	inactive	5.45% (inactive) and -4.17% (inactive)	7.82% (inactive)	28.6% (inactive)
CN1CCN(CC(=O)N2c3ccccc3C(=O)Nc3cccnc32)CC1	529	5.4% (inactive)	-20% (inactive)	110%	-81.3% (inactive)	123%	2.59	-0.126	-1.97	25.7% (inactive)	-0.476 (inactive)	-3.8e-05 (inactive)	0.00501 (inactive)	inactive	1.89% (inactive) and 39.4% (inactive)	18.8% (inactive)	34.2% (inactive)
COc1ccc2c(c1OC)C(=O)OC2C1c2c(cc3c(c2OC)OCO3)CCN1C (stereo not given)	463 and 544	-10.9% (inactive) and 0.8% (inactive)	-1% (inactive) and -12.6% (inactive)	101% and 94.4%	-43.9% (inactive) and -115% (inactive)	132% and 119%	1.55	-0.813	-0.77	5.42% (inactive)	-0.541 (inactive) and -0.459 (inactive)	7.5e-05 (inactive) and -6e-05 (inactive)	0.0053 (inactive) and 0.00526 (inactive)	inactive	19.2% (inactive)	23.1% (inactive) and 13.1% (inactive)	29.1% (inactive) and 24% (inactive)
CCc1ccccc1NC(=O)CSC1=C(C#N)C(c2ccc(O)c(OC)c2)C2=C(CCCC2=O)N1 (stereo not given)	554	-8.4% (inactive)	-29.5% (inactive)	109%	-146% (inactive)	137%	-0.0849	-0.0258	0.52	13.2% (inactive)	-0.422 (inactive)	-3.5e-05 (inactive)	0.00571 (inactive)	inactive	22.1% (inactive)	18.6% (inactive)	20% (inactive)
CCOC(=O)N1CCN(C(=O)c2cn(CC)c3cc(N4CCN(C)CC4)c(F)cc3c2=O)CC1	544	2.6% (inactive)	15.1% (inactive)	96%	-20.9% (inactive)	121%	0.456	0.816	-1.34	-7.28% (inactive)	-0.267 (inactive)	1.3e-05 (inactive)	0.00518 (inactive)	inactive	15.7% (inactive)	21.5% (inactive)	21.4% (inactive)
